PrP UTR inh: inhibition of PrP 5' UTR reporter expression | cell-based PrP 5' UTR mRNA reporter, plate reader | inhibition, % (concentration not given with the values) | 340,000 tested, 0.35% active; in the data active = inhibition above about 52%
Mtb FBA inh: Mtb FBA enzyme inhibitors, primary screen, biochemical, fluorescence, strain H37Rv; purified M. tuberculosis FBA, fluorescence read-out; inhibition, % at 1 µM; 360,000 tested, 2.3% active; AID 588726, 2011; in the data active = inhibition above about 27%
Target sequence (P9WQA3 whole entry, looked up): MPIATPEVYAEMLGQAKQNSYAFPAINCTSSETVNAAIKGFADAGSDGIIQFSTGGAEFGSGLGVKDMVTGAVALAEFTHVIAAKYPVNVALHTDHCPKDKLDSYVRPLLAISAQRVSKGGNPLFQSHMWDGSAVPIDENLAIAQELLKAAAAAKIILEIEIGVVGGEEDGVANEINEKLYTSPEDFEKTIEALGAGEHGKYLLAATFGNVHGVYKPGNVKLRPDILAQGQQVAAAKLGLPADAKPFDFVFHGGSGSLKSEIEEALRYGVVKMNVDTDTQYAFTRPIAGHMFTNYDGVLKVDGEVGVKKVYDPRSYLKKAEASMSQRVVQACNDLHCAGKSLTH
BJeLR lethal: MLPCN primary cell-based screen for lethality selective to Ras in HRASV12 cells. inhibition, % (no concentration beside the values). BJeLR (HRASV12) viability, CellTiter-Glo ATP luminescence, 48 h. 300,000 tested, 0.17% active; in the data active = inhibition above about 50%; inconclusive = no clear call, values can overlap the other calls
PfHsp40 rescue: rescue of yeast from PfHsp40 toxicity, primary screen, S. cerevisiae, ATP luminescence; 340,000 tested, 0.68% active; S. cerevisiae expressing PfHsp40, growth rescue; growth rescue, % at 12.5 µM; AID 504582, 2011; in the data active = growth rescue above about 28%, passing the limit was not always enough; inconclusive = no clear call, values can overlap the other calls;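 also: yeast W303a lacking pdr1 and pdr3 grown in galactose medium; growth measured after three days at 30 °C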
GDH-TPI counter: GDH-TPI coupling enzyme inhibitors, primary screen, artefact control for M. tuberculosis FBA inhibitor project, biochemical, absorbance, full deck. inhibition, % at 4.8 µM. GDH-TPI coupled enzyme counterscreen, NADH absorbance. 360,000 tested, 1.2% active; in the data active = inhibition above about 30%
PrPC TRFRET: inhibitors of human cell surface prion protein PrPC, primary screen, cell-based, TR-FRET. TR-FRET read-out. inhibition, % at 13.8 µM. 370,000 tested, 0.43% active; in the data active = inhibition above about 24%
Numbers stand for hits; i = inactive; ? = inconclusive; nt = no result given; + = active, no number. Compounds with a hit are over-represented: about 4.5% of the library has one in this group of screens.

SMILES	PrP UTR inh	Mtb FBA inh	BJeLR lethal	PfHsp40 rescue	GDH-TPI counter	PrPC TRFRET
CCOC(=O)c1oc2c(CN3CCN(C)CC3)c(O)ccc2c(=O)c1-c1ccccc1OC	i	i	i	i	i	i
Nc1nc2nc(-c3cccs3)cc(C(F)(F)F)n2n1	i	+	i	i	i	i
Cc1ccccc1-c1c(C)oc2cc(O)ccc2c1=O	i	+	i	i	i	i
CC(Oc1ccc2c(-c3ccccc3)cc(=O)oc2c1)C(=O)NCc1ccccn1 (stereo unspecified)	i	i	i	i	i	i
Cc1cccc(NS(=O)(=O)c2cc(NC(=O)CC(=O)c3ccc([N+](=O)[O-])cc3)ccc2C)c1	nt	nt	i	nt	nt	nt
CC(C)(C)OC(=O)NCCCc1ccc2c(c1)[C@]1(CCC[C@@H](OCc3ccccc3)[C@@H]1NC(=O)CCc1ccccc1)C(=O)N2Cc1ccccc1	nt	nt	nt	nt	nt	i
N#CC(/C(=N/S(=O)(=O)c1cccs1)c1ccccc1)c1nc2ccccc2[nH]1 (stereo unspecified)	i	i	i	i	43	i
COC(=O)[C@H](CC(C)C)N1Cc2nnn(CC3CCCCC3)c2-c2cc(F)ccc2S1(=O)=O	nt	nt	nt	nt	nt	i
Cc1cc(=O)oc2c3c(cc(OCC(=O)NCCN4CCOCC4)c12)OC(C)(C)CC3	i	191.3	i	i	i	i
O=C(OCCN1CCN(C2CN(Cc3cn(Cc4ccccc4Cl)nn3)S(=O)(=O)C2)CC1)c1cc2ccccc2o1 (stereo unspecified)	nt	nt	nt	nt	nt	i
O=C(CC1S/C(=N/N=C/c2c[nH]c3ccccc23)NC1=O)Nc1ccccc1 (stereo unspecified)	i	i	i	i	47	i
COc1cc(Cn2c3ccc(NC(=O)CCc4ccccc4)cc3c(=O)n2C)ccc1F	nt	156.7	nt	nt	i	i
CCOc1ccccc1N(C)C(=O)c1cc2c(=O)n(CC)c3ccccc3c2s1	nt	i	i	i	41.6	i
CCCn1c(=NC(=O)c2ccco2)c(C(=O)OCC)cc2c(=O)n3ccccc3nc21	i	+	i	i	i	i
Cc1ccc(Sc2cc(C)nc(-c3ccccn3)n2)cc1	i	i	i	145	i	i
COc1ccccc1-c1ccc([C@@H]2C[C@H]3[C@H](CON3C)CN2CC2CCCCC2)cc1	nt	nt	nt	nt	nt	i
Cc1cc(=O)[nH]c2cc(O)ccc12	i	+	i	i	i	i
O=C(NCCc1ccccc1)OCc1cn(-c2cccc(F)c2F)nn1	nt	nt	nt	nt	nt	i
CCCN(CC1CC1)c1nc(C)nc2c1nnn2Cc1ccccc1	nt	nt	nt	nt	nt	i
CCOP(=O)(OCC)c1nc(-c2ccc(OC)cc2)oc1N1CCOCC1	i	173.5	i	i	i	i
O=C(O)c1cc(O)c2c(c1)[C@@H]([C@H]1c3cc(C(=O)O)cc(O)c3C(=O)c3c(O[C@@H]4O[C@H](CO)[C@@H](O)[C@H](O)[C@H]4O)cccc31)c1cccc(OC3O[C@H](CO)[C@@H](O)[C@H](O)[C@H]3O)c1C2=O (stereo partly specified)	i	i	i	i	i	62
FC(F)(F)c1nnc(Nc2ccc(Cl)cc2)s1	i	i	i	i	i	i
CCOc1ccccc1N1CCN(Cc2cn[nH]c2-c2ccc(F)cc2)CC1	i	31.1	i	i	i	i
CC(=O)Nc1ccc(CC(=O)O)cc1	i	i	i	i	i	i
Cn1c(C(C#N)C(=O)c2ccco2)nc2ccccc21 (stereo unspecified)	i	i	i	i	32.8	i
SMILES	PrP UTR inh	Mtb FBA inh	BJeLR lethal	PfHsp40 rescue	GDH-TPI counter	PrPC TRFRET
COC(=O)[C@]12C[C@H](CC(=O)N3CCN(C(=O)c4ccco4)CC3)C(=O)N(Cc3cccc4ccccc34)C1=C[C@H](COCc1ccccc1)O[C@@H]2C	nt	nt	nt	nt	nt	i
CC(CC(=O)Nc1ccc2c(c1)c(=O)n(C)n2Cc1ccc(F)cc1)c1ccccc1 (stereo unspecified)	nt	130	nt	nt	i	i
COc1cccc(/C=C2\Sc3ccc(C(=O)NCc4cccnc4)cc3N(C)C2=O)c1	i	i	i	i	i	i
CN1CCN(c2ccc(C=O)cc2)CC1	i	i	i	i	37	i
Cc1ccccc1NC(=O)OC1CCC12CCCCC2 (stereo unspecified)	nt	nt	nt	nt	nt	i
CCn1c(SCC(=O)c2ccc(-c3ccccc3)cc2)nnc1-c1ccccc1OC	nt	nt	nt	nt	nt	i
Cc1cccc(-c2nc(C#N)c(N3CCCCCC3)o2)c1	i	138.5	i	i	i	i
CCN(C(=O)COC(=O)CCn1c(C)csc1=O)c1c(N)n(Cc2ccccc2)c(=O)[nH]c1=O	i	i	nt	i	i	i
NS(=O)(=O)c1ccc(N2N=C(c3ccccc3)CC2c2cccc(Cl)c2)cc1 (stereo unspecified)	i	178	nt	i	i	i
C(=C\c1ccccc1)/C=N/Nc1nc2ccccc2[nH]1	i	i	i	i	39	i
CCc1ccc(/C=C/C(=O)C2C(=O)c3ccccc3C2=O)cc1	i	i	i	i	39	i
COc1cccc(/C=C2/SC(=O)N(C)C2=O)c1OCc1ccc(C(=O)O)cc1	i	i	i	i	i	i
CC(=O)C1=C(O)C(=Cc2ccccc2)OC1=O	nt	i	nt	nt	i	i
O=C1N/C(=N\S(=O)(=O)Cc2ccccc2)S/C1=C/c1cccc([N+](=O)[O-])c1	nt	i	i	i	49.4	i
CCOC(=O)CN1C(=O)/C(=C/c2cccc(Br)c2)Oc2ccccc21	i	i	i	i	i	i
COc1ccc(C(=O)N/C(=C\c2cn(C)c3ccccc23)C(=O)NCCN2CCOCC2)cc1OC	i	i	i	i	44	i
O=C(O)c1cc(N2N=C(C(F)(F)F)/C(=C/C=C/c3ccco3)C2=O)ccc1Cl	i	i	nt	112	i	i
Cc1cc(O)c(NC(=S)NC(=O)c2ccc(-c3ccc(Cl)cc3)o2)cc1C	i	i	i	i	37	i
CCC(NC(=O)COc1cc2c(c3oc(=O)c(C)c(C)c13)CCC(C)(C)O2)C(=O)O (stereo unspecified)	i	+	i	i	i	i
Cc1ccc(C(=O)N/N=C/C=C/c2ccccc2)o1	i	i	i	i	52	i
COc1cc2sc(-c3ccc(S(C)(=O)=O)cc3)c(-c3ccc4c(c3)OCO4)c2cc1OC	i	32	nt	i	i	i
COc1ccc(-c2nc(N)c(C#N)c(-c3cccnc3)c2C)cc1	i	i	i	i	i	i
CCc1ccccc1N(C(=O)c1cccs1)C1C=CS(=O)(=O)C1 (stereo unspecified)	i	i	i	34	i	i
Cc1cccc(CNC(=S)OC2CCC23CCC(c2ccccc2)CC3)c1 (stereo unspecified)	nt	nt	nt	nt	nt	i
CC(C)n1c(/C=C/[C@@H](O)C[C@@H](O)CC(=O)O)c(-c2ccc(F)cc2)c2ccccc21	i	i	i	?	i	i
Cc1ccc(CNC2CCC23CCC(c2ccccc2)CC3)o1 (stereo unspecified)	nt	nt	nt	nt	nt	i
CCOc1ccc(-c2c(C)n(-c3ccc(OCC)cc3)c3[n+]2CCCCC3)cc1	i	i	70	i	i	28
C=CCn1c(SCC(=O)Nc2ccccc2-c2ccccc2)nnc1-c1ccc(Cl)cc1	nt	nt	nt	nt	nt	i
OC(c1ccccc1)(c1ccccc1)C1CCN(CCCNc2ccc(Cl)cc2Cl)CC1	nt	nt	nt	nt	nt	i

Assay outcomes as filed in PubChem.
